“And” between values parts separate entries of the source, which are not always exact repeats. Equal values may be shown once. The source made the active and inactive calls.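 How the source made its calls, unless noted: active means normalized viability below 100% at a tested concentration; inactive means the rest.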
Tests used:
[1] = Wnt pathway potentiators raising nuclear beta-catenin – imaging, WNT3A-conditioned medium, mouse C2C12, NPC library, primary screen (AID 1117326; in the data active means nuclear beta-catenin stimulation mostly above about 4.2%, no sharp cut-off; inactive means mostly below about 10%); conditions: stronger effect = higher value
[2] = stimulators of insulin release from INS-1E, primary screen, cell-based, 5 mM glucose, NPC library (AID 1117329;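 active means compound raises insulin release from rat beta cells at 5 mM glucose, no numeric limit stated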); conditions: rat INS-1E insulin secretion, at 10 µM, stronger effect = higher value
[3] = growth inhibition of GSK3B-pretreated HCT116 cells – cell-based, CellTiter-Glo, 0.2 to 20 µM (AID 1117336;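 active means compounds lowering colon cancer cell viability after pretreatment blocking the GSK3B kinase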); conditions: HCT116 viability after GSK3B inhibitor, at 20 µM, stronger effect = higher value
[4] = inhibition of endothelial tube formation, primary screen, imaging, VEGF stimulated, CD31 staining, tube area, NPC library (AID 1117340;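 active means compound that reduces growth-factor-driven endothelial tube area in a mixed cell culture, no cutoff stated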); conditions: VEGF-stimulated ADSC/ECFC co-culture, at 10 µM, stronger effect = higher value
[5] = GLP1 release stimulators, primary, NCI-H716, NPC library (AID 1117341;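 active means compound raises GLP1 secretion from the human gut endocrine cells, with no numeric limit stated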); conditions: NCI-H716 cells, at 10 µM, stronger effect = higher value
[6] = HCT116 colon cancer cell growth inhibition, primary screen, CellTiter-Glo luminescence, NPC library (AID 1117342;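 active means compounds that lower survival of HCT116 colon cancer cells in the luminescence readout, no numeric limit stated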); conditions: at 20 µM (top of the series)
[7] = reduced SW480 viability measured with CellTiter-Glo, NPC library, primary (AID 1117343;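 active means compounds that lower viability of the colon cancer cells in the luminescence readout, with no numeric limit stated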); conditions: CellTiter-Glo luminescence; at 20 µM (top of the series)
[8] = NPC library primary testing for decreased DLD-1 cell viability via CellTiter-Glo (AID 1117346;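 active means compounds that lower survival of DLD-1 colon cancer cells in the luminescence readout, no cutoff given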); conditions: DLD-1 viability, CellTiter-Glo luminescence; at 20 µM (top of the series)
[9] = target: 6-phosphogluconate dehydrogenase, decarboxylating (Homo sapiens) (UniProt P52209); assay: inhibition of human phosphogluconate dehydrogenase – biochemical, recombinant enzyme, NADPH absorbance, primary screen (AID 1159550;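 active means at least 20% inhibition of 6-phosphogluconate dehydrogenase activity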); conditions: recombinant 6PGD, NADPH absorbance 341 nm; at 10 µM; stronger effect = higher value
[10] = EMT-state selective cytotoxicity in co-culture – imaging, PC-3E GFP, TEM4-18 mCherry, primary screen (AID 1345086;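 active means compounds killing one labelled cell type while sparing the other, by normalised counts and ratio limits, not self-fluorescent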;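 on all read-outs here: cells exposed to compound for 72 h before imaging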;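 on red/green cell ratio (normalised): normalised mesenchymal count divided by normalised epithelial count so high means epithelial killing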); conditions: PC-3E GFP / TEM4-18 mCherry co-culture, imaging cell counts, at 1 µM; for red/green cell ratio (normalised): actives lie on both sides, counts scaled to control wells, 1 = unselective
[11] = MELAS cybrid and Rieske KO viability enhancers – cell-based, MELAS cybrids, Rieske KO mouse fibroblasts, CellTiter-Glo, primary screen (AID 1508586;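 active means mean z-score across replicates of 1.96 or higher in either the MELAS or the Rieske mutant cell line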;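 further: z relative to plate mean and SD of compound and empty wells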); conditions: low glucose
[12] = drug combination growth inhibition, ovarian cancer – cell-based, oncology-focused library, rucaparib conditional, profiling panel (AID 1508598); conditions: patient-derived ovarian cancer cells, CellTiter-Glo viability, 144 h, stronger effect = lower value
[13] = target: NAD(+) hydrolase SARM1 (Homo sapiens) (UniProt Q6SZW1); assay: blocking NAD cleavage by SARM1 SAM-TIR – cell lysate, NAD-Glo luminescence (AID 1508614;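 active means compound whose remaining NAD level is above about 45 nM, limit read from the data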); conditions: SAM-TIR HEK293T lysate NADase, at 1 µM, stronger effect = higher value
F380Y = assay: BK channel mutant inhibitors and activators – cell-based, U2OS BacMam, thallium flux, beta subunits, selectivity assay, profiling panel (AID 1259406;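 active means thallium flux through the channel raised or lowered by more than 3 SD from vehicle-only wells, actives on both sides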;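 further: initial slope of Thallos dye fluorescence rise after thallium is added; log ratio against the mean of 0.3% DMSO vehicle wells on the same plate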); conditions: U2OS BacMam BK variants, at 30 µM
F380Y/beta1 = assay: as above; conditions: U2OS BacMam BK variants, at 30 µM
F380Y/beta2Delta = assay: as above; conditions: U2OS BacMam BK variants, at 30 µM
F380Y/beta4 = assay: as above; conditions: U2OS BacMam BK variants, at 30 µM
[14] = target: Calcium-activated potassium channel subunit alpha-1 (Homo sapiens) + Leucine-rich repeat-containing protein 26 (Homo sapiens) (UniProt Q12791+Q2I0M4); assay: as above; conditions: U2OS BacMam BK variants, F380Y/Slo1WT/gamma1, at 30 µM
R275C = assay: as above; conditions: U2OS BacMam BK variants, at 30 µM
[15] = measured here: epithelial PC-3E GFP cell survival
[16] = measured here: mesenchymal TEM4-18 mCherry cell survival
[17] = MELAS cybrid survival, CellTiter-Glo 48 h, stronger effect = higher value
[18] = Rieske KO mouse fibroblast survival, CellTiter-Glo 72 h

Chain of NAD(+) hydrolase SARM1 (Homo sapiens) (Q6SZW1 whole entry, looked up): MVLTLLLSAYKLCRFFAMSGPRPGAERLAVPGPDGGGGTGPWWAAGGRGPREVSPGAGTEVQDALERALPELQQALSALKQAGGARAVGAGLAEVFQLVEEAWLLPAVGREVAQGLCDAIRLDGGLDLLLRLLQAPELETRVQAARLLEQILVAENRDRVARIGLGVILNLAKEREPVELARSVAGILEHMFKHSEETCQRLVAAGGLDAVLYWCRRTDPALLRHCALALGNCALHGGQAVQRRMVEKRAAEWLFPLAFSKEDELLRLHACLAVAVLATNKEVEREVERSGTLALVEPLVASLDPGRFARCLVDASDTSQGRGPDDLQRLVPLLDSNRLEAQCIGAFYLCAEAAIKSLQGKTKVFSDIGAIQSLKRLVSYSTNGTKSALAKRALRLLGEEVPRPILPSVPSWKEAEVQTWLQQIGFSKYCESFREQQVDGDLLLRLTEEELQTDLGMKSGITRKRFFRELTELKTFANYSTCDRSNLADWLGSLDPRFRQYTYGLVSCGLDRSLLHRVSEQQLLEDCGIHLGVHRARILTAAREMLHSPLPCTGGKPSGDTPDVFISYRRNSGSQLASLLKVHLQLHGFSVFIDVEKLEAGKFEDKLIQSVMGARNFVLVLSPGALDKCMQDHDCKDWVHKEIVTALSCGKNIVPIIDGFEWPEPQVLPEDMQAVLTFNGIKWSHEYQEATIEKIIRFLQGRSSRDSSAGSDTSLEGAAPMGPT
Chain of Calcium-activated potassium channel subunit alpha-1 (Homo sapiens) + Leucine-rich repeat-containing protein 26 (Homo sapiens) (Q2I0M4 whole entry, looked up, one chain of several): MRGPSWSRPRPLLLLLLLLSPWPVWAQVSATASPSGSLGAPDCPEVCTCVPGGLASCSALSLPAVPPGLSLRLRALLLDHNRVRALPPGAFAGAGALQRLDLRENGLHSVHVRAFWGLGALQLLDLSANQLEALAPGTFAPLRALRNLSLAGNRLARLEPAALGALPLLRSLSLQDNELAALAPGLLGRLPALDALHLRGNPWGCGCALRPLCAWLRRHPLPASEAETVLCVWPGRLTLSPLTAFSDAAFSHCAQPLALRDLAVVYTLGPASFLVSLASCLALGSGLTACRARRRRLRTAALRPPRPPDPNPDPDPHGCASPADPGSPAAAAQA
Chain of 6-phosphogluconate dehydrogenase, decarboxylating (Homo sapiens) (P52209 whole entry, looked up): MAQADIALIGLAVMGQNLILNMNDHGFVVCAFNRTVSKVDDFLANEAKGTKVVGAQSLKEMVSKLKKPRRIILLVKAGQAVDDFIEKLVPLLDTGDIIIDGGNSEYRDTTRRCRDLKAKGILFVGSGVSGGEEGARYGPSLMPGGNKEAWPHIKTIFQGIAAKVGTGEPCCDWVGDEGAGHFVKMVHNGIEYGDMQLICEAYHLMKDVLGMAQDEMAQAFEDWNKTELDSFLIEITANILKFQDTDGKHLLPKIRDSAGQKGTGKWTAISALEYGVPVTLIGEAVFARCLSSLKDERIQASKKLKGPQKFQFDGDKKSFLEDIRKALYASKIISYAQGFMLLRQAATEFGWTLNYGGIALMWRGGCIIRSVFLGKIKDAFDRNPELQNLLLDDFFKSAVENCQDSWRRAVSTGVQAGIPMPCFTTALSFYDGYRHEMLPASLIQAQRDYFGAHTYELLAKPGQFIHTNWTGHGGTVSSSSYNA

CC(C)C(=O)Nc1ccc([N+](=O)[O-])c(C(F)(F)F)c1
inactive: nuclear beta-catenin stimulation ([1]; at 10 µM) 0.6% | insulin secretion stimulation [2] 3.4% | viability decrease [3] 13.4% | tube area decrease [4] -12.8% | GLP1 secretion stimulation [5] -0.5% | inhibition of viability [6] 25.5% | viability decrease (inhibition) [7] 40.5% | viability decrease (inhibition) [8] -3.7% | inhibition [9] -5.89% | red/green cell ratio (normalised) [10] 1.03 | z-score [11, 17] -0.353 and 0.314 and 0.345 | viability ([12]; at 0.000305 µM, OCI-C5x cells, with rucaparib 10 µM, 100% = cells with rucaparib alone) 102% | viability ([12]; at 0.000305 µM, OCI-C5x cells, without rucaparib) 114% | viability ([12]; at 0.000305 µM, OCI-P5x cells, without rucaparib) 103% | viability ([12]; at 0.00122 µM, OCI-C5x cells, with rucaparib 10 µM, 100% = cells with rucaparib alone) 114% | viability ([12]; at 0.00122 µM, OCI-C5x cells, without rucaparib) 115% | viability ([12]; at 0.00122 µM, OCI-P5x cells, without rucaparib) 104% | viability ([12]; at 0.00488 µM, OCI-C5x cells, with rucaparib 10 µM, 100% = cells with rucaparib alone) 111% | viability ([12]; at 0.00488 µM, OCI-C5x cells, without rucaparib) 113% | viability ([12]; at 0.00488 µM, OCI-P5x cells, with rucaparib 20 µM, 100% = cells with rucaparib alone) 107% | viability ([12]; at 0.00488 µM, OCI-P5x cells, without rucaparib) 106% | viability ([12]; at 0.0195 µM, OCI-C5x cells, with rucaparib 10 µM, 100% = cells with rucaparib alone) 114% | viability ([12]; at 0.0195 µM, OCI-C5x cells, without rucaparib) 118% | viability ([12]; at 0.0195 µM, OCI-P5x cells, with rucaparib 20 µM, 100% = cells with rucaparib alone) 104% | viability ([12]; at 0.0195 µM, OCI-P5x cells, without rucaparib) 105% | viability ([12]; at 0.0781 µM, OCI-C5x cells, with rucaparib 10 µM, 100% = cells with rucaparib alone) 112% | viability ([12]; at 0.0781 µM, OCI-C5x cells, without rucaparib) 116% | viability ([12]; at 0.0781 µM, OCI-P5x cells, with rucaparib 20 µM, 100% = cells with rucaparib alone) 103% | viability ([12]; at 0.0781 µM, OCI-P5x cells, without rucaparib) 112% | viability ([12]; at 0.313 µM, OCI-C5x cells, with rucaparib 10 µM, 100% = cells with rucaparib alone) 109% | viability ([12]; at 0.313 µM, OCI-C5x cells, without rucaparib) 109% | viability ([12]; at 0.313 µM, OCI-P5x cells, with rucaparib 20 µM, 100% = cells with rucaparib alone) 109% | viability ([12]; at 0.313 µM, OCI-P5x cells, without rucaparib) 115% | viability ([12]; at 1.25 µM, OCI-C5x cells, with rucaparib 10 µM, 100% = cells with rucaparib alone) 107% | viability ([12]; at 1.25 µM, OCI-C5x cells, without rucaparib) 118% | viability ([12]; at 1.25 µM, OCI-P5x cells, with rucaparib 20 µM, 100% = cells with rucaparib alone) 101% | viability ([12]; at 1.25 µM, OCI-P5x cells, without rucaparib) 113% | viability ([12]; at 5 µM, OCI-C5x cells, with rucaparib 10 µM, 100% = cells with rucaparib alone) 112% | viability ([12]; at 5 µM, OCI-C5x cells, without rucaparib) 133% | viability ([12]; at 5 µM, OCI-P5x cells, with rucaparib 20 µM, 100% = cells with rucaparib alone) 104% | viability ([12]; at 5 µM, OCI-P5x cells, without rucaparib) 112% | remaining NAD [13] 10 nM | log fold change Tl+ flux (F380Y) 0.0165 | log fold change Tl+ flux (F380Y/beta1) 0.104 | log fold change Tl+ flux (F380Y/beta2Delta) -0.0159 | log fold change Tl+ flux (F380Y/beta4) -0.0805 | log fold change Tl+ flux [14] -0.0492
0.92: normalised cell number [10, 15]
0.95: normalised cell number [10, 16]
active: viability ([12]; at 0.000305 µM, OCI-P5x cells, with rucaparib 20 µM, 100% = cells with rucaparib alone) 93.2% | viability ([12]; at 0.00122 µM, OCI-P5x cells, with rucaparib 20 µM, 100% = cells with rucaparib alone) 98.6% | log fold change Tl+ flux (R275C) -0.0976
0.471 and 0.28 and 0.177: z-score [11, 18]
-0.2%: nuclear beta-catenin stimulation ([1]; stimulation, at 2 µM)

CC(C[N+](C)(C)C)OC(N)=O (stereo unspecified)
inactive: nuclear beta-catenin stimulation ([1]; at 10 µM) -0.5% | insulin secretion stimulation [2] 0.3% | viability decrease [3] -5.9% | tube area decrease [4] -10% | GLP1 secretion stimulation [5] 0.5% | inhibition of viability [6] -0.4% | viability decrease (inhibition) [7] -11.8% | viability decrease (inhibition) [8] -7.3% | inhibition [9] -9.2% | red/green cell ratio (normalised) [10] 0.97 | z-score [11, 17] -0.399 and 0.646 and 0.598 | remaining NAD [13] 10 nM | log fold change Tl+ flux (F380Y) 0.0115 | log fold change Tl+ flux (F380Y/beta1) 0.0306 | log fold change Tl+ flux (F380Y/beta2Delta) -0.0155 | log fold change Tl+ flux (F380Y/beta4) 0.00469 | log fold change Tl+ flux [14] 0.00848 | log fold change Tl+ flux (R275C) 0.0156
1.15: normalised cell number [10, 15]
0.843 and -0.822 and 0.416: z-score [11, 18]
-1.3%: nuclear beta-catenin stimulation ([1]; stimulation, at 2 µM)
1.11: normalised cell number [10, 16]

Source: PubChem BioAssay
